Some of the results follow. Records with an inconclusive call do not appear. Activity calls are given as the source filed them. Calls come from the whole dose curve; as a rule, active = well fitted inhibition curve with a large enough effect; inconclusive = small, poorly fitted or top-dose-only effect; inactive = flat fitted curve, though single readings scatter.

Sequence of Ubiquitin carboxyl-terminal hydrolase 2 (Homo sapiens) (O75604 whole entry, looked up): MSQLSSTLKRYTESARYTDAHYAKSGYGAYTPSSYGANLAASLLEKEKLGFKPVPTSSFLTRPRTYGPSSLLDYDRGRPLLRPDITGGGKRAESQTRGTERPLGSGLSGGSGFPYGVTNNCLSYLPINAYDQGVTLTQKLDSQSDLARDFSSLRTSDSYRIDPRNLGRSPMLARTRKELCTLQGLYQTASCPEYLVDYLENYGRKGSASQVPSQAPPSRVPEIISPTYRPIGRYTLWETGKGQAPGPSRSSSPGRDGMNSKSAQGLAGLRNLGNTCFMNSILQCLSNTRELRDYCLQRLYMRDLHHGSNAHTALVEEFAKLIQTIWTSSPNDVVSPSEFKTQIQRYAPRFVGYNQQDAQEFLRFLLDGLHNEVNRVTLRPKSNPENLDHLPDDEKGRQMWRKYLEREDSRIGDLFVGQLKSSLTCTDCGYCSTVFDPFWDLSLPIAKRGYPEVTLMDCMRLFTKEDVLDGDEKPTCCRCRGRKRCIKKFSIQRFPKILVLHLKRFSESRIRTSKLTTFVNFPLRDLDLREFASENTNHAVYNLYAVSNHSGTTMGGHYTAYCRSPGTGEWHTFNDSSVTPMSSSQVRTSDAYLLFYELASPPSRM

For the assay, the target named is Ubiquitin carboxyl-terminal hydrolase 2 (Homo sapiens) (UniProt O75604). The assay is described as follows: Confirmation Assay for Inhibitors of Ubiquitin-specific Protease USP2a Using CHOP2 as the Reporter: K633. The note with it: USP2 cleavage of DiUb K63-3IQF, fluorescence kinetic. From the text:
Homeostasis of cellular proteins is maintained through a combination of synthesis and degradation. The pathway that accounts for the majority of protein degradation is the ubiquitin-proteasomal pathway. Ubiquitin (Ub) is highly conserved in all cells and the generation of a multi-Ub chain typically targets proteins for degradation by the proteasome. However, ubiquitination is highly reversible and dynamic. Deubiquitination, the reverse process, is catalyzed through the action of enzymes referred to as isopeptidases or deubiquitinating enzymes (DUBs). This group of enzymes is collectively responsible for maintaining adequate pools of free ubiquitin and regulating the ubiquitination status of cellular proteins. The class of DUBs referred to as the ubiquitin-specific proteases (USP) family functions endoproteolytically to cleave Ub chains from a wide range of protein substrates. […] Confirmed qHTS active compounds were tested in an orthogonal USP2 assays utilizing a di-ubiquitin substrate labeled with a quencher on one ubiquitin and a fluorescent compound on the other, i.e. the substrate has internally quenched fluorescence or IQF (Lifesensors). In the presence of active USP2, the diubiquitin (DiUb) is cleaved and the fluorescence at 598 nm increases. […] Upon inhibition of USP2, the fluorescence signal from cleaved substrate increases less over time than in the absence of an inhibitor. […]
Turning to `Cc1ccc(-c2cc(C(=O)Nc3ncco3)c3ccccc3n2)cc1C`, the Potency is 3.43 µM (active).

Source of the values: PubChem BioAssay AID652172 (National Center for Advancing Translational Sciences (NCATS), 2013).
